Assay [1] can be described thus: Nuclear factor erythroid 2-related factor 2/antioxidant responsive element (Nrf2/ARE) small molecule agonists: qHTS cell viability counter screen in human keratinocytes (AID 1919968; active = well fitted curve in the direction sought with a large enough effect in the repeat runs; an effect the other way counts as inactive or inconclusive; also: nearly all actives have a fitted effect of over 55% in size; also: potency is read from the fitted curve at half-maximal effect). In a few lines:
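Parallel cytotoxicity read: KeratinoSens HaCaT cells, compound treatment 23 h, viability by CellTiter-Fluor fluorescence 1 h post-reagent.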
A general note: qHTS replaces the single test concentration by a dilution series.

Assay [2] in a line: Nuclear factor erythroid 2-related factor 2/antioxidant responsive element (Nrf2/ARE) small molecule agonists: luciferase reporter gene qHTS assay in human keratinocytes (AID 1919969). Also: nearly all actives have a fitted effect of over 35% in size. Also: potency is read from the fitted curve at half-maximal effect. A general note: In a reporter assay the amount or activity of a reporter protein is the signal.
Assay [3] addresses Gonadotropin-releasing hormone receptor (Homo sapiens) (UniProt P30968). In words: Human gonadotropin-releasing hormone receptor (GnRHR) small molecule agonists, calcium flux assay in GnRHR-HEK293 cells (AID 1920063). Also: nearly all actives have a fitted effect of over 35% in size. Also: potency is read from the fitted curve at half-maximal effect. The procedure, abridged:
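Calcium flux, agonist mode, human GnRHR stably integrated in HEK293; dye 1 h at 37 C before compound; Ex/Em=480/540 kinetic read, 3 min; 15 concentrations, triplicate.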
Background: A change in cytosolic calcium serves as a functional read-out for many receptors and channels.

For assay [4], the target named is KiSS-1 receptor (Homo sapiens) (UniProt Q969F8). In words: Human kisspeptin (KISS1R) small molecule agonists, calcium flux assay in KISS1R-HEK293 cells (AID 1920064; active = well fitted curve in the direction sought with a large enough effect in the repeat runs; an effect the other way counts as inactive or inconclusive; also: potency is read from the fitted curve at half-maximal effect). The procedure, abridged: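 Triplicate 15-concentration series were applied to dye-loaded human KISS1R HEK293 cells, and agonist-evoked calcium fluorescence was captured for 3 min.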
Assay [5] is described as follows: G protein-coupled receptor (GPCR) small molecule agonists, calcium flux assay: HEK293 wild type cell line counter screen (AID 1920065). Also: potency is read from the fitted curve at half-maximal effect. The procedure, abridged:
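Non-specific calcium responders were flagged by adding DMSO-dissolved compounds to dye-loaded cells and reading 480/540 nm fluorescence each second for 3 min; ATP served as positive control.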

Assay [6] can be described thus: p53 small molecule agonists, cell-based qHTS assay with human liver microsomes (AID 1963577). In a few lines: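 Fluorescence of the beta-lactamase reporter in p53RE-bla cells, detected with LiveBLAzer substrate (2 h, room temperature, dark), served as the read-out after 16 h compound exposure at 37 C with human liver microsomes and NADPH, each 0.5 mg/mL final.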
Assay [7] can be described thus: p53 small molecule agonists, cell-based qHTS assay with rat liver microsomes (AID 1963578). In a few lines: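 Cells carrying a p53 response element–beta-lactamase reporter were plated and rested 5 h, then dosed with compound in DMSO plus rat liver microsomes and NADPH, each at 0.5 mg/mL final. After 16 h at 37 C, LiveBLAzer substrate was added for 2 h.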
The nature of assay [8]: p53 small molecule agonists, cell-based qHTS assay with human liver microsomes: qHTS cell viability counter screen (AID 1963579). Also: nearly all actives have a fitted effect of over 45% in size. Also: potency is read from the fitted curve at half-maximal effect. The procedure, abridged:
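Cytotoxicity counter screen: p53RE-bla, 4,000 cells/well; 5 h settle, 37 C/5% CO2; cpd + HLM 0.5 mg/mL + NADPH 0.5 mg/mL (final); 16 h, 37 C; CellTiter-Glo, 30 min RT, luminescence.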

A short description of assay [9]: p53 small molecule agonists, cell-based qHTS assay: qHTS cell viability counter screen (AID 1963581). Also: nearly all actives have a fitted effect of over 45% in size. In a few lines:
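Multiplexed with the reporter read, a CellTiter-Glo step (30 min, room temperature) gauges ATP-based viability of HCT-116 p53RE-bla cells after 16 h compound incubation at 37 C.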

Assay [10] can be described thus: p53 small molecule agonists, cell-based qHTS assay (AID 1963582; active = well fitted activation curve with a large enough effect in the signal ratio in the repeat runs, not every such curve was filed as active; the % refers to the signal ratio). The procedure, abridged:
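Beta-lactamase reporter cells (p53RE-bla) treated with compounds for 16 h at 37 C; FRET substrate, 2 h, room temperature; fluorescence intensity.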

In assay [11] the target is 5-hydroxytryptamine receptor 2A (Homo sapiens) (UniProt P28223). The experiment in a line: 5-hydroxytryptamine receptor 2A (HTR2A) small molecule agonists, cell-based qHTS assay (AID 1963587). Also: nearly all actives have a fitted effect of over 30% in size. Also: potency is read from the fitted curve at half-maximal effect. In a few lines:
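HTR2A-CHO cells, plated 18 h at 37 C/5% CO2, dye-loaded 1 h at 37 C; compounds in DMSO added by pin tool (agonist mode). Intracellular calcium flux read as kinetic fluorescence on FDSS over 2 min at 1 s intervals.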

Assay [12] has as its target Muscarinic acetylcholine receptor M1 (Homo sapiens) (UniProt P11229). In words: Cholinergic receptor muscarinic 1 (CHRM1) small molecule antagonists, cell-based qHTS assay (AID 1963588). Also: nearly all actives have a fitted effect of over 40% in size. Also: potency is read from the fitted curve at half-maximal effect. The procedure, abridged:
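Compounds were tested at 15 concentrations in three independent runs. Dye-loaded CHRM1-CHO cells were exposed 5 min at room temperature before stimulation by acetylcholine added at 50nM. Intracellular calcium was read kinetically on FDSS for 3 min.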

The target is the same in assay [13]. The experiment in a line: Cholinergic receptor muscarinic 1 (CHRM1) small molecule agonists, cell-based qHTS assay (AID 1963589). Also: nearly all actives have a fitted effect of over 35% in size. Also: potency is read from the fitted curve at half-maximal effect. The procedure, abridged: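 qHTS, 15-point titration, 3 independent runs: compounds pin-transferred onto dye-loaded CHRM1-CHO cells (human M1), calcium fluorescence followed every second to detect agonism.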
Assay [14] in a line: cAMP Responsive Elements (CRE) small molecule agonists, cell-based qHTS assay (AID 1963590). The procedure, abridged:
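Quantitative HTS for CRE agonists: HEK 293T CRE-bla cells, overnight plating, 3 h compound incubation at 37 C/5% CO2, then 2 h room-temperature LiveBLAzer B/G FRET substrate loading.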

The nature of assay [15]: cAMP Responsive Elements (CRE) small molecule antagonists, cell-based qHTS assay (AID 1963591; active = well fitted inhibition curve with a large enough effect in the signal ratio in the repeat runs, not every such curve was filed as active; the % refers to the signal ratio). The procedure, abridged: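 Fluorescence intensity from cleaved LiveBLAzer B/G substrate (2 h, room temperature) quantified CRE-bla activity in HEK 293T cells exposed 3 h to compound with 0.25 uM final NKH477.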
In assay [16] the target is Beta-2 adrenergic receptor (Homo sapiens) (UniProt P07550). The experiment in a line: Adrenergic beta2 receptor (ADRB2) small molecule antagonists, cell-based qHTS assay (AID 1963592). Also: nearly all actives have a fitted effect of over 50% in size. Also: potency is read from the fitted curve at half-maximal effect. As to activity change, negative = inhibition: series mostly up to about 92 µM. The procedure, abridged: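 Assay format: CHO-ADRB2 cells, 18-20hr seeding at 37C/5% CO2, then compound plus 1nM isoproterenol agonist mix for 0.5hr RT. Homogeneous time-resolved fluorescence cAMP detection after 1hr, expressed as 665/615 nm ratio.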

Assay [17] has as its target D(2) dopamine receptor (Homo sapiens) (UniProt P14416). The experiment in a line: Dopamine D2 receptor (DRD2) small molecule agonists, cell-based qHTS assay (AID 1963594). Also: nearly all actives have a fitted effect of over 35% in size. Also: potency is read from the fitted curve at half-maximal effect. In a few lines: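 HEK293 cells stably expressing DRD2 were cultured 24 h at 37 C, then given Ro20-1724 (0.1 mM final) and compounds for 10 min at room temperature. NKH477 (200nM) was then added for 30 min. cAMP was read by HTRF.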

For assay [18] the target is unchanged. In words: Dopamine D2 receptor (DRD2) small molecule antagonists, cell-based qHTS assay (AID 1963595; active = well fitted inhibition curve with a large enough effect in the signal ratio in the repeat runs, with a control signal flat; the % refers to the signal ratio; also: potency is read from the fitted curve at half-maximal effect). The procedure, abridged:
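HEK293 cells stably expressing DRD2, preincubated with 0.1 mM Ro20-1724 and compounds 10 min, were stimulated with 200 nM NKH477 plus 12 nM quinpirole for 30 min at room temperature; cAMP measured by HTRF (665/620 nm).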

The nature of assay [19]: p53 small molecule agonists, cell-based qHTS assay with rat liver microsomes: qHTS cell viability counter screen (AID 1963580). Also: nearly all actives have a fitted effect of over 45% in size. Also: potency is read from the fitted curve at half-maximal effect. The procedure, abridged: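 Luminescent ATP readout (CellTiter-Glo, 30 min at room temperature) reports viability of p53RE-bla HCT-116 cells after 16 h at 37 C with test compounds under metabolic activation by rat liver microsomes and NADPH at 0.5 mg/mL final each.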

Assay [20] deals with 5-hydroxytryptamine receptor 2A (Homo sapiens) (UniProt P28223). In words: 5-hydroxytryptamine receptor 2A (HTR2A) small molecule antagonists, cell-based qHTS assay (AID 1963586). Also: nearly all actives have a fitted effect of over 45% in size. In a few lines:
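CHO cells stably expressing human HTR2A were plated for 18 h at 37 C, then loaded with calcium dye for 1 h. Compounds were preincubated 5 min at room temperature before DOI (4 nM solution) was added. Kinetic fluorescence was read for 3 min.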

A number with no mark means an inactive call. Inconclusive results are not listed. Calls of active or inactive are those of the source. Unless noted, calls follow the shape of the full dose curve.
% is scaled to controls: 0 for no effect and ±100 for the full control effect.

D(2) dopamine receptor (Homo sapiens), sequence (P14416 whole entry, looked up): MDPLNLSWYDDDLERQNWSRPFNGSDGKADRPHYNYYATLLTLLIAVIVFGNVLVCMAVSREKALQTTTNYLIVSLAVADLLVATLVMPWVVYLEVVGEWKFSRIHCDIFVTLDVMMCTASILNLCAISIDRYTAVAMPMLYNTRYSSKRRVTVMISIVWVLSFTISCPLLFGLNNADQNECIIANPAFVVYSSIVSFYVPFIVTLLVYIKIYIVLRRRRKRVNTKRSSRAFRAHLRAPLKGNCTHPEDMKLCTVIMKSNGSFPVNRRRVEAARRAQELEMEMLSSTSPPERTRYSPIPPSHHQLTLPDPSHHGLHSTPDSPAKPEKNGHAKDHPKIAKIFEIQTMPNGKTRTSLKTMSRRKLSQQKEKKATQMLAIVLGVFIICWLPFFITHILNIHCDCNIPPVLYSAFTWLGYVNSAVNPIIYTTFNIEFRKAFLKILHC
Beta-2 adrenergic receptor (Homo sapiens), sequence (P07550 whole entry, looked up): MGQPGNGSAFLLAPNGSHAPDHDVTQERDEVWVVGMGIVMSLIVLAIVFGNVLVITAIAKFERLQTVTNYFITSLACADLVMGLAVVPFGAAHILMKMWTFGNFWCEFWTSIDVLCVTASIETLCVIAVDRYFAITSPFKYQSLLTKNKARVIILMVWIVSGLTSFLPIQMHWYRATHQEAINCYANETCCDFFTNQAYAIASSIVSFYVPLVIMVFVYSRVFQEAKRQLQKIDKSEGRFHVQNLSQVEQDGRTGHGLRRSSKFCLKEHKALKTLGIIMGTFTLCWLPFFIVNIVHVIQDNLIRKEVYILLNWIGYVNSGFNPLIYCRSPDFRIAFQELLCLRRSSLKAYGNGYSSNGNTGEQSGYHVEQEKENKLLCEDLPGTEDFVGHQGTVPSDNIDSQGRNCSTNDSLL
5-hydroxytryptamine receptor 2A (Homo sapiens), sequence (P28223 whole entry, looked up): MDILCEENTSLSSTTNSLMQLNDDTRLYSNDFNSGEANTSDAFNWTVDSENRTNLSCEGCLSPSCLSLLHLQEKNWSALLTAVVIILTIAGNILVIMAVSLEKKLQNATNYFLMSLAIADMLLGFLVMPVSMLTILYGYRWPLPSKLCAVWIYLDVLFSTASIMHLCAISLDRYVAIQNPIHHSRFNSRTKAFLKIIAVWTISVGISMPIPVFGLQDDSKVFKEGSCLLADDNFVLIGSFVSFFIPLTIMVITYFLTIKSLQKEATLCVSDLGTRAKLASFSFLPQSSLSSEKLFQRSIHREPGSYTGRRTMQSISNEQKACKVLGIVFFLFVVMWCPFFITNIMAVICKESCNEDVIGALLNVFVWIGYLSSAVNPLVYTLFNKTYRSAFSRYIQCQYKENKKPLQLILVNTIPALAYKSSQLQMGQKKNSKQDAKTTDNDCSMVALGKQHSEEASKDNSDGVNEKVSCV
Gonadotropin-releasing hormone receptor (Homo sapiens), sequence (P30968 whole entry, looked up): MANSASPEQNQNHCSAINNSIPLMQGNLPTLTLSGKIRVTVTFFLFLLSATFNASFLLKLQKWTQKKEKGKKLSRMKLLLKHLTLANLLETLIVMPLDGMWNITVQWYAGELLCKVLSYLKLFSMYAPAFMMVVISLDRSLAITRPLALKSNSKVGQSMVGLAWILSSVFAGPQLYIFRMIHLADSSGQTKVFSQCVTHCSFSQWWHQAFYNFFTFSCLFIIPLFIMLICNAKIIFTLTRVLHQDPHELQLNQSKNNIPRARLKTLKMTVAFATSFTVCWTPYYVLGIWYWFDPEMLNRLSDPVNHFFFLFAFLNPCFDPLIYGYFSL
Muscarinic acetylcholine receptor M1 (Homo sapiens), sequence (P11229 whole entry, looked up): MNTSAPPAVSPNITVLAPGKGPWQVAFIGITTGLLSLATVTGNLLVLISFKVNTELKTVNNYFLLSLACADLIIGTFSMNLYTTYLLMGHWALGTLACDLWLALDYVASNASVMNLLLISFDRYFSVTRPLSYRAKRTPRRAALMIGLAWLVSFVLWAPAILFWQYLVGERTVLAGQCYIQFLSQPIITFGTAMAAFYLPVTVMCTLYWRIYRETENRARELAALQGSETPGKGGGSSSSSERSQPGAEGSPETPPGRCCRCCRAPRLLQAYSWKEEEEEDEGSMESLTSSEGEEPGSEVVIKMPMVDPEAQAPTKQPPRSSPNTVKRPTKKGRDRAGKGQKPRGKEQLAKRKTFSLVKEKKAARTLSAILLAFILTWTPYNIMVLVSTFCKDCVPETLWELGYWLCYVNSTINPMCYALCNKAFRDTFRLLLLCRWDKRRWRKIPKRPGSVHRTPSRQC
KiSS-1 receptor (Homo sapiens), sequence (Q969F8 whole entry, looked up): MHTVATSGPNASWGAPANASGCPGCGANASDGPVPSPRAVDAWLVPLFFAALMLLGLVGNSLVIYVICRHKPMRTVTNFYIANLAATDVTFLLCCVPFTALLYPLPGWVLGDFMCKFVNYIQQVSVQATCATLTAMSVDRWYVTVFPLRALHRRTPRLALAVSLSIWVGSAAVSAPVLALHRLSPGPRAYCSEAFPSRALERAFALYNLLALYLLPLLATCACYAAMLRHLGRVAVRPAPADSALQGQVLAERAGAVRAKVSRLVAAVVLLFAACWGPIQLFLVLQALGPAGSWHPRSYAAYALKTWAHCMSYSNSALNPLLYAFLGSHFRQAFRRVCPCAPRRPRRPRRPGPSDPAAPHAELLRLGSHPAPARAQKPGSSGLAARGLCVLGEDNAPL

With `CCCCCCCCCCCCN=C(N)N`, the activity change, negative = cytotoxicity is -1.49% [at 3.27 µM] in assay [1], -3.65% [at 2.33 µM] in assay [8] and 10.9% [at 2.33 µM] in assay [9]. Also, the activity, positive = activation in [2] is -21.7% [at 3.27 µM]. The activity change in assay [3] is 1.72% [at 2.04 µM, hits give high values]. Besides, the activation was 1.8% [at 2.72 µM] in [4]; 0.159% [at 2.04 µM] in assay [5]; 0.2% [at 2.33 µM] in [6]; 0.708% [at 2.33 µM] in [7]; -3.75% [at 2.33 µM] in assay [10]; -1.31% [at 2.65 µM] in assay [11]. For the same compound, the activation in assay [13] was -0.462% [at 2.72 µM]; in assay [14], -0.694% [at 3.27 µM]; in assay [17] it was -4% [at 3.27 µM]. Moreover, the activity, negative = inhibition in [12] is 8.27% [at 2.17 µM]. In addition, the activity change, negative = inhibition in assay [15] is 1.77% [at 3.27 µM]; in [16] it was -9.86% [at 3.27 µM]; in assay [18], -0.313% [at 3.28 µM].
Consider `CCOc1ccc(C(C)(C)COCc2cccc(Oc3ccccc3)c2)cc1`, for which the Potency entry in assay [1], in [2], in [3], in assay [4], in assay [5] and in [6] was “inactive” each time. Moreover, the Potency entry in assay [7], in assay [8], in assay [19], in assay [10], in assay [11] and in [13] was “inactive” throughout. For the same compound, the Potency entry in assay [14], in [16], in assay [17] and in assay [18] was “inactive” throughout.
Turning to `ClC=C(Cl)Cl`, the Potency result in [1], in assay [2], in assay [3], in [4], in assay [5] and in assay [6] was “inactive” throughout. The Potency entry in [7], in [8], in assay [19], in assay [10], in assay [12] and in assay [13] was “inactive” throughout. Further, the Potency result in assay [14], in assay [15], in assay [16] and in assay [18] was “inactive” each time.
For `CC(=O)[O][Sn]([c]1ccccc1)([c]1ccccc1)[c]1ccccc1`, the Potency in assay [1] was 48.6 nM (active); in [2], 0.0193 µM (active); in assay [3], 17.4 µM (active); in assay [4], 49 µM (active); in assay [5], 38.9 µM (active); in [8], 6.46 µM (active). Also, the Potency in assay [19] is 1.62 µM (active); in assay [11], 24.5 µM (active); in assay [13] it was 24.5 µM (active); in assay [16], 61.1 µM (active); in assay [17] it was 52.4 µM (active); in assay [18], 3.06 µM (active). Further, the Potency result in [6] and in assay [7] was “inactive” each time.
In the case of `CSc1nc(N=[N+]=[N-])nc(NC(C)C)n1`, the Potency result in assay [1], in assay [2], in assay [3], in assay [4], in assay [5] and in assay [6] was “inactive” in each case. The Potency result in assay [7], in [8], in assay [9], in assay [10], in assay [20] and in assay [11] was “inactive” each time. The Potency result in [12], in [13], in [14], in [16], in assay [17] and in [18] was “inactive” in each case.
Regarding `O=NN1CCN(N=O)CC1`, the Potency entry in [1], in assay [2], in assay [3], in [4], in assay [5] and in assay [6] was “inactive” each time. The Potency entry in assay [7], in assay [8], in assay [9], in [10], in assay [20] and in assay [11] was “inactive” each time. In addition, the Potency entry in assay [13], in assay [14], in assay [15], in assay [16], in assay [17] and in assay [18] was “inactive” in each case.
With `N#CC(Br)(Br)C(N)=O`, the Potency entry in [1], in [2], in assay [3], in assay [4], in assay [5] and in assay [6] was “inactive” in each case. Also, the Potency entry in [7], in [8], in [19], in assay [10], in assay [20] and in [13] was “inactive” each time. The Potency entry in assay [14] was “inactive”. Moreover, the Potency in [12] is 4.7 nM (active).
For the compound `CN(C)CCc1c[nH]c2cccc(O)c12`, the Potency result in [1], in assay [3], in assay [4], in [5], in [6] and in assay [7] was “inactive” each time. Also, the Potency result in assay [8], in assay [19], in [10], in assay [12], in [13] and in assay [14] was “inactive” in each case. Further, the Potency result in assay [15] was “inactive”. The Potency in assay [2] is 67.9 µM (active).
As for `CCC1(c2ccccc2)C(=O)N=C(O)NC1=O` (stereo unspecified), the Potency entry in assay [1], in assay [2], in assay [3], in assay [4], in [5] and in assay [6] was “inactive” in each case. Besides, the Potency entry in [7], in assay [8], in assay [19], in [10], in assay [14] and in [15] was “inactive” in each case. Further, the Potency entry in [17] was “inactive”.

The record behind these values is PubChem BioAssay (Tox21).
